Several values for one entry are separate records, joined by “and”; a condition that tells them apart may be missing. Identical values can stand only once. More than one record can exist for a structure, and the calls need not agree. Activity calls are given as the source filed them. A call without a number means that no potency is given here. Unless noted, calls come from the whole dose curve; as a rule, active = well fitted curve in the direction sought with a large enough effect in the repeat runs; inconclusive = weak or mixed curves; inactive = no such curve, though single readings can be large; an effect the other way counts as inactive or inconclusive.
How the values were obtained:
[1] = qHTS assay for small molecules that induce genotoxicity in human embryonic kidney cells expressing luciferase-tagged ATAD5 (AID 651632); note: nearly all actives have a fitted effect of over 15% in size
Summary of the method: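 DMSO vehicle served as the control. HEK293T reporter cells, 16 hr at 37C, then 30 min Amplite at room temperature; ATAD5 induction is measured as luciferase activity.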

[2] = qHTS assay for small molecule agonists of the p53 signaling pathway - cell viability (AID 651633; calls by dose curve; note: nearly all actives have a fitted effect of over 30% in size; note: potency is the fitted concentration of half-maximal effect)
Summary of the method: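 Viability counter-read: CellTiter-Glo luminescence (30 min, room temperature) in the same p53RE-bla plates. These plates had been exposed to compounds for 16 h at 37 C.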

[3] = qHTS assay for small molecules that induce genotoxicity in human embryonic kidney cells expressing luciferase-tagged ATAD5 - cell viability (AID 651634; calls by dose curve; note: nearly all actives have a fitted effect of over 25% in size; note: potency is the fitted concentration of half-maximal effect)
Summary of the method: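 Here HEK293T cells with the ATAD5 luciferase reporter are incubated with test compounds for 15.5 hr, and cytotoxicity is then gauged by measuring protease activity in live cells using fluorescence.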

[4] = qHTS assay for small molecule disruptors of the mitochondrial membrane potential - cell viability (AID 720634; calls by dose curve;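 note: human HepG2 liver cancer cells; series mostly up to about 83 µM; nearly all actives have a fitted effect of over 20% in size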)
Summary of the method: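 Viability of HepG2 cells is scored from ATP content by luminescence; cells are exposed to compound for 1 hr at 37 C and 5% CO2, then dosed with m-MPI dye before the CellTiter-Glo reagent.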

[5] = qHTS assay to test for compound auto fluorescence at 590 nm (red) in HepG2 cells (AID 720674)
Summary of the method: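 We screened compounds on adherent HepG2 cells, incubating them for an hour at 37 C in 5% CO2 before reading emission at 590 nm under 540 nm excitation; values reflect equivalence to Rose Bengal sodium fluorescence.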

[6] = qHTS assay to test for compound auto fluorescence at 535 nm (green) in HepG2 cells (AID 720675)
[7] = qHTS assay to test for compound auto fluorescence at 460 nm (blue) in HEK293 cells (AID 720678)
Summary of the method: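 Intrinsic compound fluorescence is recorded in live HEK293 cultures after overnight incubation at 37C, 5% CO2, using excitation 405 nm and emission 460 nm. Values are referenced to triamterene.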

[8] = qHTS assay to test for compound auto fluorescence at 590 nm (red) in HEK293 cells (AID 720679)
Summary of the method: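 Red autofluorescence, HEK293 cells: 2,000 cells/well; attach 4-5 hr 37C; add 23 nL cpd or DMSO; incubate o/n 37C 5% CO2; read Ex540/Em590; Rose Bengal sodium reference.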

[9] = qHTS assay to test for compound auto fluorescence at 460 nm (blue) in HEK293 cell free culture (AID 720681)
Summary of the method: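 Blue fluorescence (Ex 405/Em 460 nm, triamterene-equivalent) was read immediately after pin transfer of compound or DMSO into medium (DMEM, 10% FBS) without cells.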

[10] = qHTS assay to test for compound auto fluorescence at 535 nm (green) in HEK293 cell free culture (AID 720682)
Summary of the method: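 Read-out: 485/535 nm fluorescence intensity, calibrated against fluorescein. Medium only (DMEM + 10% FBS, no cells); test compound or DMSO vehicle added by pintool before plate reading.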

[11] = qHTS assay to test for compound auto fluorescence at 590 nm (red) in HEK293 cell free culture (AID 720683)
Summary of the method: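 Red-channel autofluorescence of compounds in culture medium (DMEM, 10% FBS), no cells, measured at 540/590 nm. Rose Bengal sodium is the reference fluorophore for equivalence.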

[12] = qHTS assay to test for compound auto fluorescence at 590 nm (red) in HepG2 cell free culture (AID 720684)
Summary of the method: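 No cells present: MEM + 10% FBS only. Compound pinned in, red label read (540/590 nm). Activity = fluorescence equivalent to Rose Bengal sodium.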

[13] = qHTS assay to test for compound auto fluorescence at 460 nm (blue) in HepG2 cell free culture (AID 720685)
Summary of the method: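 Cell-free plates of MEM plus 10% FBS received 23 nL compound or DMSO vehicle; blue-channel (405/460 nm) intensity scored against triamterene as reference fluorophore.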

[14] = qHTS assay to test for compound auto fluorescence at 535 nm (green) in HepG2 cell free culture (AID 720686)
[15] = qHTS assay to test for compound auto fluorescence at 460 nm (blue) in HepG2 cells (AID 720687)
Summary of the method: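 Blue-channel autofluorescence (Ex/Em 405/460 nm, triamterene-equivalent) was measured after 1 hr compound exposure at 37 C, 5% CO2. Cells were HepG2, plated overnight at 37 C in MEM plus 10% FBS.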

[16] = target: Glucocorticoid receptor (Homo sapiens) (UniProt P04150); experiment: qHTS assay to identify small molecule agonists of the glucocorticoid receptor (GR) signaling pathway (AID 720691; active = well fitted activation curve with a large enough effect in the signal ratio in the repeat runs, not every such curve was filed as active; inconclusive = weak or mixed curves, or effect the other way; inactive = no such curve, though single readings can be large or run the other way; the % refers to the signal ratio; note: potency is the fitted concentration of half-maximal effect)
Sequence of Glucocorticoid receptor (Homo sapiens) (P04150 whole entry, looked up): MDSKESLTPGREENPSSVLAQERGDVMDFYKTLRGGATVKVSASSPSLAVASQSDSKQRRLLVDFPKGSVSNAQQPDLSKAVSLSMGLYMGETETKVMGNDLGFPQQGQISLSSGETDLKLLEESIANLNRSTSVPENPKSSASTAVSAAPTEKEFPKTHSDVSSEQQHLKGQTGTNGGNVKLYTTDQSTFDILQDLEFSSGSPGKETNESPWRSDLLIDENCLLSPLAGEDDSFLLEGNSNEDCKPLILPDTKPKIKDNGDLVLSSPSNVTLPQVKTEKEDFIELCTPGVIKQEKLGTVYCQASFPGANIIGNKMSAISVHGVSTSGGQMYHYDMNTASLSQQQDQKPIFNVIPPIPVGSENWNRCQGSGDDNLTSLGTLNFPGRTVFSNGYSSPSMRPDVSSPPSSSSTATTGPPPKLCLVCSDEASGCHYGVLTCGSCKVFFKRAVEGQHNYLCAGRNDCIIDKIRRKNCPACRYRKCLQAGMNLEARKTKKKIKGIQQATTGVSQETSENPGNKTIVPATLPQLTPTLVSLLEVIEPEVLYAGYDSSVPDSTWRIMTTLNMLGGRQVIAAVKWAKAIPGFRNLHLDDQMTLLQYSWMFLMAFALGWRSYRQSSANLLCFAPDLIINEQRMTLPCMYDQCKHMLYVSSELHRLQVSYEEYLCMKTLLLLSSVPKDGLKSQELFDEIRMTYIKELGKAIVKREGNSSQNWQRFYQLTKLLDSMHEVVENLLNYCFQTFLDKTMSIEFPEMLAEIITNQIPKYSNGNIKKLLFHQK
Summary of the method: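 Compounds in DMSO, alongside positive controls, were added to GR-bla HeLa reporter cells and incubated 18 h at 37 C; GRE-driven beta-lactamase was detected by fluorescence after 2 h with FRET substrate at room temperature.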

[17] = target: Glucocorticoid receptor (Homo sapiens) (UniProt P04150); experiment: qHTS assay to identify small molecule antagonists of the glucocorticoid receptor (GR) signaling pathway (AID 720692; active = well fitted inhibition curve with a large enough effect in the signal ratio in the repeat runs, not every such curve was filed as active; inconclusive = weak or mixed curves, or effect the other way; inactive = no such curve, though single readings can be large or run the other way; the % refers to the signal ratio; note: potency is the fitted concentration of half-maximal effect)
Summary of the method: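 In a 1536-well cell format, compounds were added 4 h after seeding GR-bla HeLa cells, together with dexamethasone at 5 nM final; reporter activity was measured by FRET-substrate fluorescence following 18 h at 37 C.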

[18] = qHTS assay to test for compound auto fluorescence at 535 nm (green) in HEK293 cells (AID 720680)
[19] = qHTS assay for small molecule disruptors of the mitochondrial membrane potential (AID 720635); note: potency is the fitted concentration of half-maximal effect
Summary of the method: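 Mitochondrial membrane potential tracked with Mito-MPS dye, red aggregates (ex 540/em 590 nm) against green monomers (ex 490/em 535 nm). Compound treatment 1 hr at 37C, dye 30 min in HepG2.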

Structure (SMILES) | Potency [1] | Potency [2] | Potency [3] | Potency [4] | Potency [5] | Potency [6] | Potency [7] | Potency [8] | Potency [9] | Potency [10] | Potency [11] | Potency [12] | Potency [13] | Potency [14] | Potency [15] | Potency [16] | Potency [17] | Potency [18] | Potency [19]
Cc1c(F)c(N2CCNC(C)C2)cc2c1c(=O)c(C(=O)O)cn2C1CC1 (stereo not drawn) | inactive | inactive | inactive | inactive | inactive | inactive | inactive | inactive | inactive | inactive | inactive | inactive | inactive | inactive | inactive | inactive | inactive |  | 
CCCCCC/C=C\CCCCCCCC(=O)O | inactive | inactive | inactive | inactive | inactive |  | inactive | inactive | inactive | inactive | inactive | inactive | inactive | inactive | inactive |  |  | inactive | 
CN1CCN2c3ccccc3Cc3ccccc3C2C1 (stereo not drawn) | inactive |  | inactive | inactive | inactive | inactive | inactive | inactive | inactive | inactive | inactive | inactive | inactive | inactive | inactive |  |  | inactive | 
C/C=C/C=C/COC(=O)C(C)C |  | inactive | inactive | inactive | inactive | inactive | inactive | inactive | inactive | inactive | inactive | inactive |  |  | inactive | inactive | 34.7 µM (active) | inactive | inactive
Cc1ccc(O)c(O)c1 | inactive |  | inactive | inactive | inactive | inactive | inactive | inactive | inactive | inactive | inactive | inactive | inactive | inactive | inactive |  |  | inactive | 
O=C1CCc2cc(OCCCCc3nnnn3C3CCCCC3)ccc2N1 |  |  | inactive | inactive | inactive | inactive |  | inactive | inactive | inactive | inactive | inactive | inactive | inactive | inactive | inactive |  | inactive | 
CC[C@H](C)COC(=O)/C=C/c1ccc(N=Cc2ccc(OC)cc2)cc1 |  | inactive | inactive |  | inactive | inactive | inactive | inactive |  | inactive | inactive |  | inactive | inactive | inactive | inactive | inactive |  | 30.6 µM (active)
C#CC1(O)CC[C@H]2[C@@H]3CCC4=CCCC[C@@H]4[C@H]3CC[C@@]21C (stereo partly drawn) |  | inactive and 68.6 µM (active) | inactive | inactive | inactive | inactive |  | inactive | inactive | inactive | inactive | inactive | inactive | inactive | inactive | inactive |  | inactive | 9.02 µM (active) and 17.2 µM (active)
O=C1CCc2ccc(OCCCCN3CCN(c4cccc(Cl)c4Cl)CC3)cc2N1 |  | 23.7 µM (active) | inactive |  | inactive | inactive | inactive | inactive | inactive | inactive | inactive | inactive | inactive | inactive | inactive | inactive |  | inactive | 
COC(=O)C1=C(C)NC(C)=C(C(=O)OCCN2CCN(C(c3ccccc3)c3ccccc3)CC2)C1c1cccc([N+](=O)[O-])c1 (stereo not drawn) | inactive |  | 11.9 µM (active) |  | inactive | inactive | inactive | inactive | inactive | inactive | inactive | inactive | inactive | inactive | inactive | inactive |  |  | 10.6 µM (active)
C=CCCC(=O)/C=C/C1C(C)=CCCC1(C)C (stereo not drawn) |  | inactive | inactive | inactive | inactive | inactive | inactive | inactive | inactive | inactive | inactive | inactive |  | inactive | inactive | inactive | inactive | inactive | 61.1 µM (active)
CC(=O)[C@H]1CC[C@H]2[C@@H]3CCC4=CC(=O)CC[C@]4(C)[C@H]3CC[C@]12C | inactive |  | inactive | inactive | inactive | inactive | inactive | inactive | inactive | inactive | inactive | inactive | inactive |  | inactive |  |  | inactive | 19.3 µM (active)
CCC(C)[O-].CCC(C)[O-].CCOC(=O)/C=C(/C)[O-].[Al+3] |  |  | inactive | inactive | inactive | inactive |  | inactive | inactive | inactive | inactive | inactive | inactive | inactive |  |  |  | inactive | inactive
CCCNCCC |  | inactive | inactive | inactive | inactive | inactive | inactive | inactive |  | inactive | inactive | inactive | inactive |  | inactive | inactive | inactive | inactive | inactive
COC(C)=O |  | inactive | inactive | inactive | inactive | inactive | inactive | inactive | inactive | inactive | inactive |  | inactive | inactive | inactive | inactive | inactive | inactive | inactive
COc1cccc2c1C(=O)c1c(O)c3c(c(O)c1C2=O)C[C@@](O)(C(C)=O)C[C@@H]3O[C@H]1C[C@H](N)[C@H](O)[C@H](C)O1 |  |  | 9.44 µM (active) and 30.8 µM (active) | inactive |  |  | inactive | inactive | inactive | inactive | inactive |  | inactive | inactive | inactive | 3.01 µM [inconclusive] (active) and 49.3 µM [inconclusive] (active) |  |  | 1.5 µM (active) and 4.35 µM (active)
CCCCCCCCCCCCOCCOCCOCCOCCOCCOCCOCCOCCOCCO | inactive | 26.6 µM (active) |  |  | inactive | inactive | inactive | inactive | inactive | inactive | inactive | inactive | inactive |  | inactive |  |  | inactive | 
CCN(CC)C(=O)c1cc(S(=O)(=O)Cc2ccccc2)c(N2CCC(c3ccccc3)CC2)cc1N(CC)CCN(C)C | inactive | 29.8 µM (active) | 29.8 µM (active) |  |  | inactive | inactive | inactive | inactive | inactive | inactive | inactive | inactive |  | inactive | inactive | 21.3 µM (active) and inactive |  | 
Oc1cc(Cl)cc(Cl)c1Cl |  | inactive |  |  | inactive | inactive | inactive | inactive | inactive | inactive | inactive | inactive |  | inactive | inactive | inactive |  | inactive | 4.97 µM (active)
